# TcdB inh = TcdB glycohydrolase inhibition | P18177 | TcdB glycohydrolase enzymatic assay, plate reader | inhibition, % at 9.99 µM | actives 0.24% (n = 350,000) | AID 652162; in the data active means inhibition above about 10%
# Autofluor counter = counter-screen for toxin protease inhibitors: compound fluorescence. compound autofluorescence counterscreen, microsphere flow cytometry; stronger effect = higher value. fluorescence intensity (no concentration beside the values). actives 3.1% (n = 360,000). AID 624483; in the data active means fluorescence intensity above about 16000; inconclusive means no clear call, values can overlap the other calls
# BoNT-F LC inh = inhibitors of Botulinum neurotoxin F light chain protease; Multiplex microsphere protease cleavage assay, flow cytometry; inhibition, % at 10 µM; AID 588497; actives 0.22% (n = 360,000); in the data active means inhibition above about 35%, passing the limit was not always enough; inconclusive means no clear call, values can overlap the other calls; further: plate controls were buffer without enzyme for full effect and enzyme alone for no effect
# Anthrax LF prot = blocks Bacillus anthracis lethal factor protease. P15917. multiplex microsphere protease cleavage assay, LF. inhibition, % at 10 µM. actives 0.12% (n = 360,000). AID 588501; further: plate controls were buffer without enzyme for full effect and enzyme alone for no effect
# BoNT-A LC inh2 = BoNT A light chain protease inhibition | multiplex microsphere protease substrate cleavage, flow cytometry | inhibition, % at 10 µM | actives 0.17% (n = 360,000); further: plate controls were buffer without enzyme for full effect and enzyme alone for no effect
# The depositor's hits bear a star; ? = inconclusive; nt = not tested or not shown. Shown is part of a subset that was picked to be rich in hits. Unless noted, no stated cut-off is given here; in the data, active means inhibition above about 30%; inconclusive means no clear call, values can overlap the other calls; inactive means below that.
SMILES,TcdB inh,Autofluor counter,BoNT-F LC inh,Anthrax LF prot,BoNT-A LC inh2
CCc1c(C)nc(SCC(=O)Nc2c(C)n(C)n(-c3ccccc3)c2=O)[nH]c1=O,nt,21804*,4.7,-0.4,3.7
O=C(Nc1cc(C(F)(F)F)ccc1N1CCOCC1)C1Cc2ccccc2CN1C(=O)c1ccco1 (stereo unspecified),nt,20221*,-1.2,2.4,2.5
CCC(=O)Nc1ccc2c(c1)OC[C@H](C)N(Cc1ccccc1)C[C@H](C)[C@H](OC)CN(C)C2=O,0.1,nt,nt,nt,nt
CCOC(=O)C1=C(C)N=C2c3ccccc3C(=O)C2C1c1ccc(Cl)cc1 (stereo unspecified),nt,9186,-11.4,-7.8,-0.2
CCn1c(C(=O)NCc2ccccn2)cc2sccc21,nt,17121*,-6.9,-0.1,-2.5
COc1ccc(NC(=O)N(C)C[C@H]2Oc3ccc(NC(=O)NC4CCCCC4)cc3C(=O)N([C@@H](C)CO)C[C@@H]2C)cc1,-2.0,nt,nt,nt,nt
COC(=O)c1ccc(NC(=S)N2CCN(Cc3cccc(C)c3)CC2)cc1,nt,21917*,5.1,3.6,2.6
O=C(Nc1nccs1)c1ccc(COc2ccccc2)o1,-1.4,nt,nt,nt,nt
CC[C@H](C)[C@@H]1NC(=O)c2cc([N+](=O)[O-])cc(I)c2NCC[C@@H](C(N)=O)NC(=O)[C@H](CCCN=C(N)N)NC1=O,10.2*,nt,nt,nt,nt
O=C(COc1ccc(F)cc1)Nc1nnc(-c2ccncc2)s1,nt,18059*,-8.4,-4.5,-3.2
C[C@@H]1CN([C@@H](C)CO)C(=O)Cc2cc(NS(C)(=O)=O)ccc2O[C@@H]1CN(C)Cc1ccc(-c2ccccc2)cc1,-2.3,nt,nt,nt,nt
CCCCCCc1cc2cc(-c3nnc(-c4ccccc4OC)o3)c(=O)oc2cc1O,nt,22218*,0.5,4.2,?
C[C@H]1CN([C@@H](C)CO)S(=O)(=O)c2ccc(-c3ccncc3)cc2O[C@@H]1CN(C)Cc1cccnc1,0.3,nt,nt,nt,nt
CCNC(=S)N/N=C/c1ccc(OCC(=O)Nc2ccc(C)cc2)cc1,1.7,20930*,-5.1,-4.2,-1.0
CO[C@H]1CN(C)C(=O)c2cc(NS(=O)(=O)c3ccc(C)cc3)ccc2OC[C@@H](C)NC[C@H]1C,-0.6,nt,nt,nt,nt
O=C(Nc1ccccc1C(F)(F)F)N1CCN(C(c2ccccc2)c2ccccc2)CC1,nt,22149*,-9.4,-0.4,?
O=C(NCc1ccccn1)c1cc(S(=O)(=O)N2CCN(c3ccccc3)CC2)ccc1Cl,nt,22854*,-2.2,-4.1,?
CN(C)C(=O)c1cccc(-c2ccc([C@@H]3[C@@H](CO)N(C(=O)C4CCCCC4)[C@H]3C#N)cc2)c1,-0.6,nt,nt,nt,nt
CCOC(=O)/C(=N\Nc1cc(C(F)(F)F)ccc1Cl)N(CC)CC,nt,20400*,-3.2,-8.4,0.2
N#C[C@H]1[C@@H](c2ccccc2-c2cccc(F)c2)[C@@H](CO)N1C(=O)CN1CCOCC1,-0.2,nt,nt,nt,nt
Cc1ccccc1CN(C)CCc1ccccn1,1.7,3260,0.3,-0.9,-0.2
Cc1cc(S(=O)(=O)NCc2ccco2)c(C)s1,nt,2959,3.7,0.5,0.5
C[C@H]1CN([C@@H](C)CO)C(=O)c2cc(-c3ccc(C#N)cc3)cnc2O[C@H]1CN(C)C(=O)c1ccccc1,-1.4,nt,nt,nt,nt
CCOC(=O)c1[nH]c(C)c(C(=O)N2CCN(c3ccc(OC)cc3)CC2)c1C,1.6,2178,-1.2,-1.8,0.5
O=C(Nc1ncn[nH]1)c1ccc(Cl)c(S(=O)(=O)N2CCCCCC2)c1,nt,16856*,-0.5,3.0,-1.3
SMILES,TcdB inh,Autofluor counter,BoNT-F LC inh,Anthrax LF prot,BoNT-A LC inh2
CC(CCC(C)OC(=O)c1ccccc1C(=O)O)OC(=O)c1ccccc1C(=O)O (stereo unspecified),0.8,3882,14.8,3.5,-2.7
CCOCCn1c(N2CCN(c3ccc(OC)cc3)CC2)nc2c1c(=O)n(C)c(=O)n2C,nt,2474,-1.8,-1.8,-0.1
O=c1c2ccc(Cl)cc2[nH]c(=S)n1-c1cccnc1,10.4*,4331,-4.6,0.5,-0.9
O=C1NC(c2cccnc2)Nc2sc3c(c21)CCCC3 (stereo unspecified),nt,10852,-6.3,4.2,-1.3
O=C(NC1CCCc2ccccc21)C1CCN(S(=O)(=O)N2CCCCCC2)CC1 (stereo unspecified),nt,21253*,5.5,3.4,3.2
COCCCNC(=O)c1c(NC(=O)c2ccccc2Cl)n(Cc2ccccc2)c2nc3ccccc3nc12,nt,18554*,10.5,12.2,?
COCCN1C(=O)/C(=C/c2ccc(N3CCCC3)cc2C)SC1=S,0.3,18023*,27.8,57.6*,100.0*
CC1(C)CC(=O)c2cn3nc(C(F)(F)F)nc3nc2C1,nt,8301,17.2,2.0,1.2
Cc1snc(SCC(=O)N/N=C(\N)COc2cccc(C(F)(F)F)c2)c1C#N,nt,20365*,-1.1,1.0,?
O=C(C[C@@H]1CC[C@@H](NC(=O)c2ccc(F)cc2)[C@H](CO)O1)NCc1ccncn1,-0.7,nt,nt,nt,nt
COc1ccc(S(=O)(=O)N2CCCCCC2)cc1,nt,22702*,0.7,-2.0,0.0
COc1ccc2c(Cl)c(C(=O)N/N=C/c3c(C)[nH]c4ccccc34)sc2c1,nt,20361*,-8.5,22.2,35.9*
COc1cccc(-c2noc(C3CCCN(C(=O)Cc4ccccc4)C3)n2)c1 (stereo unspecified),nt,20892*,0.2,-0.2,-0.5
COc1cccc(N(CC(=O)NC(C)(C)C)C(=O)C2CSC(=O)C2)c1 (stereo unspecified),2.2,20419*,-0.5,-0.7,0.6
CCOC(=O)CSc1cc(C)nc(NC(C)=O)n1,2.2,19697*,2.7,3.0,?
COc1ccccc1-c1cn(CC[C@H]2CC[C@H](NC(=O)c3ccccc3F)[C@H](CO)O2)nn1,0.2,nt,nt,nt,nt
O=C(Nc1cccc(O)c1)c1ccc(Br)cc1,nt,21990*,3.5,-6.8,2.7
C[C@@H]1CN([C@@H](C)CO)C(=O)c2cccc(NC(=O)C3CC3)c2O[C@@H]1CN(C)S(=O)(=O)c1cn(C)cn1,0.1,nt,nt,nt,nt
CC(=O)N1CCCCN2[C@H](CO)[C@H](c3ccc(C#Cc4ccccc4F)cc3)[C@@H]2C1,0.1,nt,nt,nt,nt
COc1ccc(-c2csc(N(CCc3ccc(OC)c(OC)c3)C(=O)COc3ccccc3)n2)cc1,nt,19913*,-1.6,-1.9,?
COc1ccc(/C=N/NC(=S)Nc2ccccc2)cc1COc1cccc(C)c1C,0.2,4946,0.4,-8.0,-0.5
CCOC(=O)N1CCN(S(=O)(=O)c2cc([N+](=O)[O-])ccc2C)CC1,1.0,4535,-7.5,-1.7,-0.6
COc1ccc(-c2nc3cc(NC(=O)Cc4ccc(OC)c(OC)c4)ccc3o2)cc1,nt,16446*,-3.4,-3.4,-0.8
CC(C)Cc1nc2oc3c(NCC4CCCO4)ncnc3c2c2c1CCC2 (stereo unspecified),nt,18869*,2.8,1.7,?
Cn1c(=O)n(CCC(=O)O)c2ccccc21,nt,3405,-6.1,-0.4,-0.5
O=C(NCCc1ccncc1)[C@H]1[C@H](CO)[C@H]2Cn3c(ccc(-c4ccccc4)c3=O)[C@@H]1N2,0.3,nt,nt,nt,nt
COc1ccc(-n2c(-c3ccc(Cl)cc3)c[n+]3c2CCc2ccccc2-3)cc1,0.6,4685,-1.9,-2.8,-0.2
COc1ccc2c3c(n(C)c2c1)[C@H](CO)N(C(=O)CC1CC1)CC31CN(C(=O)CC2CC2)C1,1.6,nt,nt,nt,nt
Cc1c(CN(C)C(=O)c2ccc(Br)o2)cnn1C,0.3,19727*,-0.8,0.6,?

# Bioassay records from PubChem.
